Test results as given in paper PMC4552634, “A New Set of Chemical Starting Points with Plasmodium falciparum Transmission-Blocking Potential for Antimalarial Drug Discovery” (PLoS ONE, 2015).
Hit rate of the full screen: of about 13,000 compounds, about 3,200 (25%) showed an effect of 50% or more. Some of the results follow.

system: P. falciparum stage V gametocytes; parameters: BacTiter-Glo ATP luminescence viability of purified stage V gametocytes in 384-well plates, per cent inhibition versus DMSO; details: 48 h, 5 µM; inhibitor

Compound | % Inhibition
COCCNC(=O)C1CCN(C(c2ccc(Cl)cc2)c2ccc(Cl)cc2)CC1 [TCMDC-135519] | -9.136%
Cc1cc(C(=O)OCC(=O)Nc2c(C)n(C)n(-c3ccccc3)c2=O)c(C)n1-c1ccc(F)cc1 [TCMDC-123794] | -8.44%
CC1(C)C2C=C(CN3CCC(NC(=O)Nc4ccc(Cl)c(Cl)c4)CC3)C1CC2 (stereo not drawn) [TCMDC-135871] | 38.53%
Cc1ccoc1C(=O)Nc1ccc(-c2cccc(-c3nc4c(C)cccc4[nH]3)c2)cc1 [TCMDC-136837] | -21.37%
COCCn1c(C)nc2ccccc2c1=O [TCMDC-124916] | -2.427%
Cc1cc(Oc2ccc(-n3ccnc3)cc2)nc(N2CCN(CCCN3CCCC3)CC2)n1 [TCMDC-132208] | 34.43%
Cc1ccc(CON2C(N)=NC(N)=NC23CCCCC3)c2ccccc12 [TCMDC-131589] | 35.49%
CCN(CC)CCCC(C)Nc1ccnc2[nH]c3ccccc3c12 (stereo not drawn) [TCMDC-131826] | 12.54%
CCc1c[nH]c2c(N3CCCC3=O)cc(C(=O)N[C@@H](Cc3ccccc3)[C@H](O)CNC(C)(C)CCCC(C)C)cc12 [TCMDC-135025] | 68.24%
COc1cc2nc(NCCc3ccccc3)nc(NCCCc3ccccc3)c2cc1OC [TCMDC-135301] | 108%
Cc1ccc(NC(=O)NC2CCN(CCCCCNC(=O)C3CC3c3ccc(Cl)c(Cl)c3)CC2)cc1 (stereo not drawn) [TCMDC-136247] | -44.45%
COc1ccc(CN2CCC2=O)c(OC)c1 [TCMDC-132118] | 45.15%
C=CCn1c(SCc2c(C)noc2C)nc2scc(-c3cccs3)c2c1=O [TCMDC-125027] | -8.905%
CCOC(=O)CCCCCNC[C@H](O)c1ccccc1 [TCMDC-131776] | -2.137%
O=C(Nc1cccc(CN2CCN(Cc3ccc(O)cc3)CC2)c1)c1ccc(Cl)c(Cl)c1 [TCMDC-134619] | -11.77%
CCN(CC)C(=NC(=N)NCc1ccc(Cl)cc1)NCCCCCCNC(=NC(=N)NCc1ccc(Cl)cc1)N(CC)CC [TCMDC-131817] | 120%
CCN(CCCN1CCCCC1)c1cc(C)nc(Nc2ccc(C)cc2Br)n1 [TCMDC-132441] | 94.55%
COc1ccc(Nc2ncc(OC)c(Nc3ccccc3C(N)=O)n2)cc1N1CCN(C)CC1 [TCMDC-134149] | 9.949%
Oc1ccc(-c2cc(-c3ccc(O)cc3)nc(-c3ccccc3)n2)cc1 [TCMDC-123851] | -22.65%
CCC(C)NS(=O)(=O)c1ccc2nc(Nc3ccc(C)cc3)n(C(C)C(C)(C)C)c2c1 (stereo not drawn) [TCMDC-136230] | -32.2%
Cc1cc(N2CCN(CC3CCN(C)CC3)CC2)nc(Nc2ccc(Br)cc2)n1 [TCMDC-137016] | 54.5%
